Measurements taken from PubChem BioAssay.
Active and inactive are the calls of the source. Unless noted, the rule behind the calls is not given here.

What was measured:
[1] = resazurin metabolic signal in HepG2 cells – cell-based, resazurin fluorescence, 24 h, PK04 Diversity Set, profiling panel (AID 1172); conditions: HepG2 viability, higher = more signal; note: test concentration not given here
[2] = budding yeast growth changes without added modifier – OD600, strain BY4716, 24 h, basal condition, primary screen (AID 1173); conditions: S. cerevisiae BY4716 growth, OD600, 24 h; higher = more signal, called active from +8 up or from −8 down
[3] = viability profiling in MM1S myeloma cells – cell-based, resazurin fluorescence, basal, 24 h, PK04 Diversity Set, profiling panel (AID 1174); conditions: higher = more signal, called active from +8 up or from −8 down;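 note: MM1S multiple myeloma cell line; test concentration not given here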
[4] = biological target: Dihydroorotate dehydrogenase (quinone), mitochondrial (Plasmodium falciparum (isolate 3D7)) (UniProt Q08210); assay: inhibition of P. falciparum DHODH – biochemical, C-terminal His tag, absorbance 600 nm, primary screen (AID 1175); conditions: PfDHODH enzyme, DCIP absorbance 600 nm; higher = more signal, called active from +8 up or from −8 down;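 note: recombinant parasite enzyme with a five histidine tag at its C terminus; test concentration not given here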
[5] = inhibition of PAO1 biofilm formation – strain PAO1, LB-PBS medium, absorbance 600 nm, primary screen (AID 1176); note: test concentration not given here; conditions: P. aeruginosa PAO1 growth/biofilm, A600, 12 h; higher = more signal
[6] = growth modulation of vineyard yeast isolate – strain RM11-1a, OD600, basal, 24 h, primary screen (AID 1177);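 note: cultures grown under basal conditions with no added stressor; test concentration not given here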; conditions: S. cerevisiae RM11-1a growth, OD600, 24 h; higher = more signal, called active from +8 up or from −8 down
[7] = growth of efflux-deficient E. coli DRC39 – strain DRC39, OD650, 24 h, E. coli filamentation inducers, primary screen (AID 1178);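 note: growth measured as culture turbidity by optical density at 650 nm; test concentration not given here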; conditions: E. coli DRC39 acrAB, higher = more signal, called active from +8 up or from −8 down
[8] = growth of efflux-deficient E. coli DRC39 – strain DRC39, OD650, 48 h, E. coli filamentation inducers, primary screen (AID 1179);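 note: screen aims at cell division blockers that make cells filament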; conditions: E. coli DRC39 delta-acrAB growth, higher = more signal, called active from +8 up or from −8 down
[9] = viability profiling in RPMI8226 myeloma cells – cell-based, resazurin fluorescence, basal, 24 h, PK04 Diversity Set, profiling panel (AID 1180); conditions: higher = more signal;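 note: RPMI8826 multiple myeloma cell line at 5000 cells per well; test concentration not given here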
[10] = biological target: E3 ubiquitin-protein ligase XIAP (Homo sapiens) (UniProt P98170); assay: small molecules binding XIAP protein – biophysical, small-molecule microarray, fluorescence 635 nm, primary screen (AID 1181); conditions: higher = more signal;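 note: score merges 667 nm emission and signal to noise over triplicate slides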
E3 ubiquitin-protein ligase XIAP (Homo sapiens), sequence (P98170 whole entry, looked up): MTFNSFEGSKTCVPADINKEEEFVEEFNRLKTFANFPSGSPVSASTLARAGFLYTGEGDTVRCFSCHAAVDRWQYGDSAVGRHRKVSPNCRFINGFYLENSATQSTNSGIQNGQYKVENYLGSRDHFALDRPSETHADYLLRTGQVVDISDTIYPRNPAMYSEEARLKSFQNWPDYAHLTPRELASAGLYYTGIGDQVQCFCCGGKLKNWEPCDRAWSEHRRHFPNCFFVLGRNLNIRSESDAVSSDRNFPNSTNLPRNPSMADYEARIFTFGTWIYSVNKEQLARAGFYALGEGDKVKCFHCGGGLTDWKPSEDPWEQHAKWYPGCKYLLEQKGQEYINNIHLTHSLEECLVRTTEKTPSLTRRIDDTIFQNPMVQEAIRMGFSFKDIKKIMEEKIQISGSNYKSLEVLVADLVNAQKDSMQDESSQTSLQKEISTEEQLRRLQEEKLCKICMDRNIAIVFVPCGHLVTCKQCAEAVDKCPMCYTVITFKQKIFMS

Dihydroorotate dehydrogenase (quinone), mitochondrial (Plasmodium falciparum (isolate 3D7)), sequence (Q08210 whole entry, looked up): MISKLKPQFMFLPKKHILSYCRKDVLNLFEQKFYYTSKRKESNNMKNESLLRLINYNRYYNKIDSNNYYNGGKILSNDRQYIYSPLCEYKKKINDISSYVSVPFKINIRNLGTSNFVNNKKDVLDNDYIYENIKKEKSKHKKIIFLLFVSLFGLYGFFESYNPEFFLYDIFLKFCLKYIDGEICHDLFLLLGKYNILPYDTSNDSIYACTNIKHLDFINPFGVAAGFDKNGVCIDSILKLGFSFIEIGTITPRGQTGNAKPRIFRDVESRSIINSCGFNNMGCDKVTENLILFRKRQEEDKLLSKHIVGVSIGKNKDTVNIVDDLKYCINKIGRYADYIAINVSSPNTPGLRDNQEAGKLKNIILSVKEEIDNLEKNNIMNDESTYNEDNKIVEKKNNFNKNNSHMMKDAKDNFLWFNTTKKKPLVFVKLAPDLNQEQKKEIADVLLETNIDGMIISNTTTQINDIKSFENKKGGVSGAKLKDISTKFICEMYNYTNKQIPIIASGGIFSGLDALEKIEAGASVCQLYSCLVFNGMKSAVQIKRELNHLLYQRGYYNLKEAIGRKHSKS

SMILES	z-score [1]	z-score [2]	z-score [3]	composite z-score [4]	z-score [5]	z-score [6]	z-score [7]	z-score [8]	z-score [9]	composite z-score [10]
C=CCOC(=O)[C@@H]1[C@H]2C(=O)O[C@H](c3ccccc3)[C@H](c3ccccc3)N2[C@H](c2ccc(OCCOC(=O)[C@H]3C[C@H]4C(=O)N[C@@H](Cc5ccccc5)C(=O)N4[C@H]3c3cccc(OCCO)c3)cc2)[C@@]12C(=O)Nc1ccc(I)cc12	-0.208	-0.215 (inactive)	-1.94 (inactive)	-3.73 (inactive)	0.199 (inactive)	2.13 (inactive)	-0.847 (inactive)	0.573 (inactive)	-1.01	-0.128
C=C(/C(=C/C[C@@H](OC(=O)c1ccncc1)c1cccc(OCCO)c1)c1cc(C(=O)OC)ccc1OC)C(C)C	0.677	-0.243 (inactive)	-0.261 (inactive)	-2.04 (inactive)	1.16 (inactive)	0.0342 (inactive)	2.07 (inactive)	1.42 (inactive)	0.301	-0.107
C=C(/C(=C/C[C@@H](OC(=O)c1ccncc1)c1ccccc1OCCO)c1cnc2ccccc2c1)C(C)C	-1.11	-18.3 (active)	-0.807 (inactive)	-6.99 (inactive)	0.485 (inactive)	-21.9 (active)	-0.328 (inactive)	-0.805 (inactive)	-0.365	0.326
C=C(C(=O)CC[C@H](OC(=O)c1cccnc1)c1ccc(OCCO)cc1)C(C)C	-0.688	-0.303 (inactive)	-2.35 (inactive)	0.349 (inactive)	0.273 (inactive)	0.899 (inactive)	-0.97 (inactive)	-0.899 (inactive)	-2.53	0.158
COCCOC(=O)N1C(=O)[C@@]2(c3ccccc31)[C@H](c1ccc(OCCO)cc1)N1[C@H](c3ccccc3)[C@H](c3ccccc3)OC(=O)[C@H]1[C@@H]2C(=O)NC[C@H](O)c1ccccc1	0.37	1.96 (inactive)	-0.261 (inactive)	-1.93 (inactive)	2.32 (inactive)	2.94 (inactive)	0.271 (inactive)	0.193 (inactive)	-0.25	-0.148
CC1(C)[C@@H]2CC(C(O)C3C=CC4C(=O)N(c5ccccc5)C(=O)C4N3Nc3ccccc3F)=C[C@@H]1C2 (stereo not given in full)	1.48	-0.393 (inactive)	0.941 (inactive)	1.09 (inactive)	0.16 (inactive)	-0.393 (inactive)	0.018 (inactive)	0.985 (inactive)	-1.19	0.18
COc1ccc([Si](C)(C)[C@@H]2[C@@H](CCO)O[C@]3(C(=O)N(Cc4ccccc4)c4ccc(N5CCCCC5=O)cc43)[C@H]2C)cc1	-1.62	0.86 (inactive)	-3.11 (inactive)	-2.04 (inactive)	-0.565 (inactive)	3.49 (inactive)	-0.277 (inactive)	-0.18 (inactive)	-2.29	-0.0826
O=C1O[C@@H](c2ccccc2)[C@@H](c2ccccc2)N2[C@@H](c3ccc(O)cc3)[C@]3(C(=O)Nc4ccc(C#CC5(O)CCCCCC5)cc43)[C@@H](C(=O)N3CCN(c4ncccn4)CC3)[C@H]12	1.63	-0.271 (inactive)	0.0176 (inactive)	-1.08 (inactive)	-0.641 (inactive)	0.642 (inactive)	0.614 (inactive)	0.11 (inactive)	1.1	-0.127
[N-]=[N+]=Nc1ccccc1C[C@]1(C(=O)NCCN2CCOCC2)N=C(c2ccc(OCCCO)cc2)O[C@H]1c1ccccc1N=[N+]=[N-]	-1.31	-4.84 (inactive)	-1.83 (inactive)	-0.695 (inactive)	-0.596 (inactive)	-0.505 (inactive)	-0.0345 (inactive)	1.31 (inactive)	-2.13	0.0402
COCCCNC(=O)[C@@]1(Cc2ccccc2I)c2ccccc2C(=O)N(Cc2ccccc2Cl)[C@H]1c1ccc(CO)cc1	1.01	-1 (inactive)	1.59 (inactive)	-0.278 (inactive)	0.112 (inactive)	-0.0403 (inactive)	0.0867 (inactive)	0.607 (inactive)	1.82	0.186
CCOC(=O)C[C@H]1[C@H](OC(=O)Cc2ccc3c(c2)OCO3)[C@@H](NC(=O)c2ccccc2)c2cc(OCCCO)ccc2N1C(=O)c1ccc2ccccc2n1	-0.287	-1.02 (inactive)	0.426 (inactive)	-1.03 (inactive)	-0.0057 (inactive)	-1.68 (inactive)	0.907 (inactive)	0.88 (inactive)	0.121	-0.138
COc1ccc([Si](C)(C)[C@@H]2[C@@H](CC(=O)N(CCO)Cc3ccccc3)O[C@]3(C(=O)N(C)c4c(Br)cc(C)cc43)[C@H]2C)cc1	-1.57	-0.951 (inactive)	-1.79 (inactive)	0.216 (inactive)	0.802 (inactive)	1.64 (inactive)	-0.109 (inactive)	-0.75 (inactive)	-2.21	-0.174
COC(=O)c1ccc(OC)c(/C=C\CC(CCc2ccccc2)OC(=O)c2ccncc2)c1 (stereo not given)	0.263	0.0069 (inactive)	0.472 (inactive)	-3.1 (inactive)	0.0619 (inactive)	-0.0204 (inactive)	0.0514 (inactive)	-0.379 (inactive)	1.24	2.62
CC(C)C[C@@H]1NC(=O)[C@@H]2C[C@H](C(=O)NCCCC[N+](C)(C)C)[C@H](c3cccc(OCCO)c3)N2C1=O	-3.45	1.45 (inactive)	-0.986 (inactive)	-29 (active)	1.3 (inactive)	0.958 (inactive)	-0.234 (inactive)	-0.667 (inactive)	-1.16	-0.127
COCCOC(=O)N1C(=O)[C@@]2(c3cc(C#CCC(C(=O)OC)C(=O)OC)ccc31)[C@H](c1ccc(OCCO)cc1)N1[C@H](c3ccccc3)[C@H](c3ccccc3)OC(=O)[C@H]1[C@@H]2C(N)=O	0.331	1.87 (inactive)	-0.22 (inactive)	-1.15 (inactive)	2.32 (inactive)	2.34 (inactive)	-0.102 (inactive)	-0.554 (inactive)	-0.112	0.049
COc1cc2c(cc1OC)CN(C(=O)[C@@H]1[C@H]3C(=O)O[C@H](c4ccccc4)[C@H](c4ccccc4)N3[C@H](c3ccc(O)cc3)[C@@]13C(=O)Nc1ccc(C#CCNC(N)=O)cc13)CC2	1.1	0.526 (inactive)	0.602 (inactive)	-0.0904 (inactive)	0.723 (inactive)	2.03 (inactive)	0.595 (inactive)	0.322 (inactive)	0.431	-0.0663
O=C(N1CCOCC1)[C@@]1(CCS(=O)(=O)c2ccccc2)COC(c2ccc(OCCCO)cc2)=N1	0.0754	0.0036 (inactive)	-0.262 (inactive)	0.0576 (inactive)	0.193 (inactive)	0.0216 (inactive)	-0.0668 (inactive)	0.589 (inactive)	-0.387	-0.02
COCCOC(=O)N1C(=O)[C@@]2(c3cc(C#CCNC(N)=O)ccc31)[C@H](C(=O)N1CCCCCCC1)[C@H]1C(=O)O[C@H](c3ccccc3)[C@H](c3ccccc3)N1[C@@H]2c1ccc(OCCO)cc1	-0.178	0.971 (inactive)	-0.237 (inactive)	-0.0134 (inactive)	2.73 (inactive)	1.59 (inactive)	-0.0272 (inactive)	0.531 (inactive)	0.176	0.0471
NCCCCCCNC(=O)[C@H]1C[C@H]2C(=O)N3CCC[C@H]3C(=O)N2[C@H]1c1ccc(O)cc1	-0.541	-0.438 (inactive)	-0.431 (inactive)	-0.245 (inactive)	-0.0059 (inactive)	-1.09 (inactive)	0.0967 (inactive)	-0.676 (inactive)	-0.508	-0.223
C=CC[C@]1(C(=O)N2CCOCC2)N=C(c2ccc(OCCCO)cc2)O[C@H]1c1ccccc1CN=[N+]=[N-]	-0.744	-0.33 (inactive)	-0.574 (inactive)	0.155 (inactive)	-0.497 (inactive)	0.301 (inactive)	-0.186 (inactive)	0.0726 (inactive)	-1.03	0.208
CCC[C@@H]1C[C@@]1(CCC)[C@@H](NC(=O)c1ccco1)c1ccc(Cl)cc1	1.6	0.614 (inactive)	0.254 (inactive)	-0.152 (inactive)	0.439 (inactive)	0.288 (inactive)	-0.195 (inactive)	0.105 (inactive)	-1.67	-0.683
C=CCN1C(=O)[C@@]2(O[C@@H](CCO)[C@H]([Si](C)(C)c3ccc(OC)cc3)[C@H]2C)c2cc(NC(=O)[C@H](C)O)ccc21	-1.15	-2.34 (inactive)	-2.15 (inactive)	-0.108 (inactive)	1.73 (inactive)	2.32 (inactive)	0.895 (inactive)	0.403 (inactive)	-2.3	0.555
OCCCC1=CC(c2cccs2)N(Cc2cccc(OC(F)(F)F)c2)CC1 (stereo not given)	-0.505	-4.17 (inactive)	-0.656 (inactive)	-1.3 (inactive)	-0.341 (inactive)	-0.54 (inactive)	0.0886 (inactive)	-0.573 (inactive)	-0.175	0.282
C=C(COC)C(=O)CC[C@H](OC(=O)c1ccccc1-c1ccccc1C(=O)O)c1ccc(OCCO)cc1	-0.381	0.142 (inactive)	-0.288 (inactive)	-0.575 (inactive)	1.3 (inactive)	-0.386 (inactive)	-0.752 (inactive)	-0.561 (inactive)	-0.7	0.0223
